According to PubChem BioAssay (NCATS):
A number with no mark means an inactive call. Records with an inconclusive call do not appear. Active and inactive are the calls of the source. Unless noted, calls follow the shape of the dose curve; as a rule, active = well fitted curve in either direction with a large enough effect (not every such curve was filed as active); inconclusive = small, poorly fitted or top-dose-only effect, or another doubt; inactive = flat fitted curve, though single readings scatter.

Assays:
[1] = target: Lysosomal acid glucosylceramidase (Homo sapiens) (UniProt P04062); experiment: Glucocerebrosidase-p2 (AID 348; in the data active = potency below about 10 µM; also: potency is read from the fitted curve at half-maximal effect); settings: purified GBA, blue fluorogenic substrate, 40 min
Lysosomal acid glucosylceramidase (Homo sapiens), sequence (P04062 whole entry, looked up): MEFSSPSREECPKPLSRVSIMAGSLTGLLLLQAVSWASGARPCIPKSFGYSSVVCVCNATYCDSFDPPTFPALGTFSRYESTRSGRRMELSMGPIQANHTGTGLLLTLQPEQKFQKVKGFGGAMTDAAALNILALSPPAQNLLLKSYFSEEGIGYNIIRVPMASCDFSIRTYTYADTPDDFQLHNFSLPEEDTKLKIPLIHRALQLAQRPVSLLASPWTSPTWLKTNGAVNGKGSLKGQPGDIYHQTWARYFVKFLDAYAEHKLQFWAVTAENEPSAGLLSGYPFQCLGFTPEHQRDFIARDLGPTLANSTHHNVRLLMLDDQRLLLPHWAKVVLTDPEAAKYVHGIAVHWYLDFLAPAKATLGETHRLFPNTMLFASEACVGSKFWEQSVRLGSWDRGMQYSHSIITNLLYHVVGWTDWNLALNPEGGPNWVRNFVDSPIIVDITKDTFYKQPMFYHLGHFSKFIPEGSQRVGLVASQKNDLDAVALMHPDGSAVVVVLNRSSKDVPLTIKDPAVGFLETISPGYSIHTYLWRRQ
Outline: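 Compounds titrated from 0.6 nM upwards against 0.2 nM enzyme in pH 5.9 citric acid/KH2PO4, taurocholate, tween-20; blue fluorogenic substrate 80 uM, 40 min room temperature, stopped and read Ex 365/Em 440 for AC50.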

[2] = AP1 Signaling Pathway (AID 357); settings: ME-180 AP-1-bla reporter, EGF-induced, beta-lactamase ratio, 5 h; at 7.69 µM (top of the series) unless noted;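 also: ME-180 reporter cells stimulated with EGF at its EC50 level; % is scaled to controls: 0 for no effect and ±100 for the full control effect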
Outline: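 AP-1-bla ME-180 cells, Opti-MEM + 0.5% dialyzed FBS, plated overnight 37 °C. Cpd titration + EC50 EGF, 5 h 37 °C. CCF4 2.5 h RT; ex 405, em 460/530 ratio → %activity, AC50.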

[3] = target: Cytochrome P450 1A2 (Homo sapiens) (UniProt P05177); experiment: p450-cyp1a2 (AID 410; calls by dose curve; also: potency is read from the fitted curve at half-maximal effect;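 as to activity change, negative = inhibition: -100% = full effect of reference inhibitor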); settings: recombinant CYP1A2, luciferin-ME demethylation, luminescence; series mostly up to 11.4 µM
Cytochrome P450 1A2 (Homo sapiens), sequence (P05177 whole entry, looked up): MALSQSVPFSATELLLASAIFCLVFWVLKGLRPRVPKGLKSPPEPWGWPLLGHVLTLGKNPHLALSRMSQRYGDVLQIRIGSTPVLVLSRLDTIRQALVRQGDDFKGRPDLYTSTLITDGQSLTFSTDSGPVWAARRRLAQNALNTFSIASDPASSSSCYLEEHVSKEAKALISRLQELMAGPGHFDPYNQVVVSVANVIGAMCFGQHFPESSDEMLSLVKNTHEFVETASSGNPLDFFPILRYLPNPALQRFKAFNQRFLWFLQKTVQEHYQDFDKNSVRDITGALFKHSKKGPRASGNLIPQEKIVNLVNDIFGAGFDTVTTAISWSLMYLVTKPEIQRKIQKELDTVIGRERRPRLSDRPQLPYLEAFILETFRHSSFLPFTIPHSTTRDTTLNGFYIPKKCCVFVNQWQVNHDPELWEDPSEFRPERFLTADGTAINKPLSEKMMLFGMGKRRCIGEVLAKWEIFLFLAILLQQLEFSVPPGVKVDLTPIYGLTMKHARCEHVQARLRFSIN
Outline: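 20nM CYP1A2 with 100uM Luciferin-ME (at Km) in 100mM KPO4; compound preincubated 10 min, NADPH regeneration added, 60 min at room temperature. Luciferin quantified by luminescence after detection reagent; normalized to 57 uM furafylline.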

[4] = NFAT Signaling Pathway (AID 444); settings: Jurkat NFAT-bla M1, carbachol, beta-lactamase ratio, 5 h; at 7.69 µM (top of the series) unless noted;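 also: carbachol stimulus at about its EC50 of 1 µM final; % is scaled to controls: 0 for no effect and ±100 for the full control effect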
Outline: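 Read-out: CCF4 FRET ratio (460 nm/530 nm) after 1 h RT dye loading, used for %activity and AC50 from titration series. Cells: Jurkat NFAT-β-lactamase/M1 line, treated with compound plus 1 uM carbachol for 5 h, 37 °C.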

[5] = Stat Signaling Pathway (AID 446); settings: ME-180 (cervical carcinoma) SIE beta-lactamase reporter, IL-6 stimulated, 5 h; at 7.69 µM (top of the series) unless noted;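 also: ME-180 cervical cancer cells given 40 pM IL-6 alongside compound; SIE-controlled beta-lactamase reporter measured as 460/530 nm FRET emission ratio; % is scaled to controls: 0 for no effect and ±100 for the full control effect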
Outline: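 IL-6/STAT signaling read in ME-180 cells via an SIE beta-lactamase reporter. Stimulus was 40 pM IL-6 (its AC50) for 5 hrs, so both activation and inhibition register.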

[6] = target: Glucocorticoid receptor (Homo sapiens) (UniProt P04150); experiment: GR-GFP Redistribution (AID 450;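 active = compounds whose dose series gives a full or clear partial fitted curve of increased nuclear translocation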; also: potency is read from the fitted curve at half-maximal effect); settings: U2OS GR-GFP nuclear translocation, laser cytometry, 2 h
Glucocorticoid receptor (Homo sapiens), sequence (P04150 whole entry, looked up, the tested form may be a part): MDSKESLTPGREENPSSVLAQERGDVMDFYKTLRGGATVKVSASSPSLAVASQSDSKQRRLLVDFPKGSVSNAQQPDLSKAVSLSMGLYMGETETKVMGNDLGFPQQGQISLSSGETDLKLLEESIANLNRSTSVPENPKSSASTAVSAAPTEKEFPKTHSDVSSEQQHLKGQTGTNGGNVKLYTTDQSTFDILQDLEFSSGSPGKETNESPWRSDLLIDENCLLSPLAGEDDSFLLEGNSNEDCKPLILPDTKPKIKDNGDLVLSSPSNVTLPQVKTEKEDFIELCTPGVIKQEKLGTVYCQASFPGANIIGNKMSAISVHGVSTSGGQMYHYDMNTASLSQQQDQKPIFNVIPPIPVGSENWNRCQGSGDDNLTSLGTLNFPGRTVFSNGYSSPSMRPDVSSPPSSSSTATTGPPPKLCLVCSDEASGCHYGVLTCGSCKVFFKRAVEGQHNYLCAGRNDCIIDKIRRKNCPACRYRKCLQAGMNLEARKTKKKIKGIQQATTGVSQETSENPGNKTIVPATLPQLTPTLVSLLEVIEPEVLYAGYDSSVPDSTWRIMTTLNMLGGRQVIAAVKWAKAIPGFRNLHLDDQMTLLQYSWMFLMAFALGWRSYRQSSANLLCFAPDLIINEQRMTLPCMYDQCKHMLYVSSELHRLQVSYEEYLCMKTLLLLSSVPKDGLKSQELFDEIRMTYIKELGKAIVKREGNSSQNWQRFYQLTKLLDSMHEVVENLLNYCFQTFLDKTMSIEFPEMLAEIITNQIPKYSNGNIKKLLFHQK

[7] = target: Glucocorticoid receptor (Homo sapiens) (UniProt P04150); experiment: GR-EFC Redistribution (AID 451; calls by dose curve; also: potency is read from the fitted curve at half-maximal effect); settings: CHO-K1 GR-EFC translocation, beta-gal luminescence, 2 h
Outline: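 Translocation of GR-ED fusion to nuclear EA restores b-gal, read by luminescence after 1 h room-temperature detection. Engineered CHO-K1 biosensor cells, 1,000/well, exposed 2 h at 37 C to titrations up to 46 uM final.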

[8] = target: Mitogen-activated protein kinase 10 (Mus musculus) (UniProt Q61831); experiment: JNK3 AlphaScreen Assay (AID 530); settings: JNK3 lysate, c-Jun phosphorylation; series mostly up to 11.4 µM;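 also: kinase came from lysate of stimulated human HepG2 cells; signal reports phosphorylation of biotinylated GST-cJun 1-79 at Ser73 with 10 µM ATP; % is scaled to controls: 0 for no effect and ±100 for the full control effect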
Outline: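 Compound titrations were preincubated 15 minutes at room temperature with substrate, antibody and pre-activated JNK3-containing HepG2 lysate. Reactions were started with 10 uM ATP and stopped with EDTA-containing bead buffer for AlphaScreen detection.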

[9] = target: 3',5'-cyclic-AMP phosphodiesterase 4B (Homo sapiens) (UniProt Q07343); experiment: qHTS Assay for Inhibitors of PDE-IV (AID 607; active = well fitted activation curve with a large enough effect in the main read-out, with a control signal flat, not every such curve was filed as active; also: % of control where 0% means no effect); settings: HEK293 ACTOne CNG channel cells, membrane potential fluorescence; series mostly up to 22.9 µM
3',5'-cyclic-AMP phosphodiesterase 4B (Homo sapiens), sequence (Q07343 whole entry, looked up): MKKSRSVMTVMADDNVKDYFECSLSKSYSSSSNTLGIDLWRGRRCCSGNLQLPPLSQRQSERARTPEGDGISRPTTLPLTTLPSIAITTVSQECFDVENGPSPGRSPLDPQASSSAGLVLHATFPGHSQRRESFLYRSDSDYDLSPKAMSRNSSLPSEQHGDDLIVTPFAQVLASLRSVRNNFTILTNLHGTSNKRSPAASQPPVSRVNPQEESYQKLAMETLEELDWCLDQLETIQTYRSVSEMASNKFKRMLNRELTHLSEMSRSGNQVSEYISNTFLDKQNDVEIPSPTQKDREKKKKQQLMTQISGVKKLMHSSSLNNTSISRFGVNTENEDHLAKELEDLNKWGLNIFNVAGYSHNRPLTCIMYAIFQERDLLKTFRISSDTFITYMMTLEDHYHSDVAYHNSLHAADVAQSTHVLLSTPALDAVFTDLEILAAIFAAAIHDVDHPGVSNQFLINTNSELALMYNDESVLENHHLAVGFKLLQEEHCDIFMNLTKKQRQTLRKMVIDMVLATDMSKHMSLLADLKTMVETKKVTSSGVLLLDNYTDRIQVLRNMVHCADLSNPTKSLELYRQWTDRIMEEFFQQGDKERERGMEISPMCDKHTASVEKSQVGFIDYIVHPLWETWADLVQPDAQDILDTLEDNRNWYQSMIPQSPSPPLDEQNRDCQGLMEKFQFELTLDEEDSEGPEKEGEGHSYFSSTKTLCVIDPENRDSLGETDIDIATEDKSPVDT
Outline: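 Live HEK293 cells with a modified cyclic nucleotide-gated (CNG) channel report intracellular cAMP via membrane-potential dye fluorescence (ex 535/em 590 nm). Endogenous PDE-IV was targeted. Compounds were tested at up to 22.9 uM final; RO 20-1724 100 uM served as control.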

SMILES	Potency [1]	activity change, negative = inhibition [2]	Potency [3]	activity change, negative = inhibition [4]	activity, negative = inhibition [5]	Potency [6]	Potency [7]	Potency [8]	Potency [9]	activity change, negative = inhibition [3]
COc1cccc2c1C(=O)c1c(O)c3c(c(O)c1C2=O)C[C@@](O)(C(=O)CO)C[C@H]3O[C@H]1C[C@@H](N)[C@H](O)[C@@H](C)O1.[W]	> 11.4 µM	0.391%	inactive	-27.2%	14.9%	> 46 µM	> 9.22 µM	inactive	inactive	–
C[N+]1(C)CCc2cc(O)c(O)cc2[C@H]1Cc1ccc(O)c(O)c1	> 11.4 µM	-2.63%	–	-9.29%	6.76%	> 46 µM	> 9.22 µM	inactive	inactive	-12.1% [at 2.29 µM]
O=C(O)[C@@H]1Cc2c([nH]c3ccccc23)[C@@H](CCCCO)N1	> 11.4 µM	-12.4%	–	3.55%	-0.601%	> 46 µM	> 9.22 µM	inactive	inactive	-9.6% [at 2.29 µM]
CCSC[C@@H](N)C(=O)O	> 11.4 µM	5.2%	–	-9.5%	0.221%	> 46 µM	> 9.22 µM	inactive	inactive	-1.6% [at 2.29 µM]
CN(C)CCCCN1CCc2c(n(C)c3ccccc23)C1=O	> 11.4 µM	14%	–	5.6%	3.15%	> 46 µM	> 9.22 µM	inactive	inactive	-14.1% [at 2.29 µM]
O=C(N/N=C\c1cccc(O)c1)c1ccncc1	> 11.4 µM	-2.52%	inactive	-7.01%	4.22%	> 46 µM	> 9.22 µM	inactive	inactive	–
Cc1cc(C(=O)CSC(=S)SC(C)(C)C)ccc1Cl	> 11.4 µM	7.67%	1.58 µM (active)	-16.2%	-27.2%	> 46 µM	> 9.22 µM	inactive	inactive	–
O=C(O)[C@@H]1[C@@H](C(=O)Nc2ccccc2)[C@@H]2C=C[C@@H]1O2	> 11.4 µM	3.5%	–	8.21%	-5.22%	> 46 µM	> 9.22 µM	inactive	inactive	-18.1% [at 2.29 µM]
NC[C@H]1O[C@H](n2cnc3c(N)ncnc32)C[C@@H]1O	> 11.4 µM	-8.42%	inactive	7.55%	9.05%	> 46 µM	> 9.22 µM	inactive	inactive	–
N#CCCn1c(=O)c(-c2cccc(C#N)c2)nc2cnc(Oc3ccccc3)nc21	> 11.4 µM	-17.5%	20 µM (active)	-7.09%	-3.8%	> 9.22 µM	> 46 µM	inactive	inactive	–
CCn1c(CCCc2nc3c([nH]2)c(=O)n(C)c(=O)n3C)nc2c1c(=O)n(C)c(=O)n2C	> 11.4 µM	-3.01%	–	6.75%	1.77%	> 46 µM	> 9.22 µM	inactive	inactive	-16.7% [at 2.29 µM]
O=C(O)c1cc(=O)[nH]c(=S)[nH]1	> 11.4 µM	-9.52%	–	5.67%	6.7%	> 46 µM	> 9.22 µM	inactive	inactive	-10.7% [at 2.29 µM]
O=C(O)c1ccc([N+]2=Cn3c(nc4ccccc43)C2)cc1	> 11.4 µM	-0.795%	5.01 µM (active)	9.31%	0.556%	> 46 µM	> 9.22 µM	inactive	inactive	–
N[C@@H](CSCc1ccccc1)C(=O)O	> 11.4 µM	14.5%	inactive	3.49%	-2.8%	> 46 µM	> 9.22 µM	inactive	inactive	–
Cc1ccccc1S(=O)(=O)O[C@@H]1NS(=O)(=O)c2ccccc21	> 11.4 µM	6.97%	–	10.8%	0.825%	> 46 µM	> 9.22 µM	inactive	inactive	13.5% [at 2.29 µM]
NCCNc1ncnc2ccc(Cl)cc12	11.7 µM	5.69%	1 µM (active)	-9.27%	-14.9%	> 46 µM	> 9.22 µM	inactive	inactive	–
CN(C)CCNS(=O)(=O)N(C)C	> 11.4 µM	-0.375%	inactive	3.58%	4.72%	> 46 µM	> 9.22 µM	inactive	inactive	–
CC1(C)O[C@@H]2O[C@H]([C@@H]3COC(C)(C)O3)[C@H](N)[C@H]2O1	> 11.4 µM	5.74%	–	10.1%	5.21%	> 46 µM	> 9.22 µM	inactive	inactive	8.7% [at 2.29 µM]
O=c1[nH]cc(CS(=O)(=O)Cc2c[nH]c(=O)[nH]c2=O)c(=O)[nH]1	> 11.4 µM	-0.933%	inactive	1.47%	0.704%	> 46 µM	> 9.22 µM	inactive	inactive	–
CN(C)c1ccc(C2N([C@H](C#N)c3ccc(N(C)C)cc3)CCCN2[C@@H](C#N)c2ccc(N(C)C)cc2)cc1 (stereo not given in full)	> 11.4 µM	0.74%	5.01 µM (active)	-11.3%	6.93%	> 46 µM	> 9.22 µM	inactive	inactive	–
N=C(N)SCc1cccc(-c2nc3ccccc3c(=O)o2)c1	> 11.4 µM	0.968%	–	10.1%	2.22%	> 46 µM	> 9.22 µM	inactive	inactive	-10.3% [at 2.29 µM]
CC(C)(C)c1cc2c(O)c(c1)Cc1cc(C(C)(C)C)cc(c1O)Cc1cc(C(C)(C)C)cc(c1O)Cc1cc(C(C)(C)C)cc(c1O)Cc1cc(C(C)(C)C)cc(c1O)Cc1cc(C(C)(C)C)cc(c1O)Cc1cc(C(C)(C)C)cc(c1O)Cc1cc(C(C)(C)C)cc(c1O)C2	> 11.4 µM	6.61%	inactive	-14.8%	-5.63%	> 46 µM	> 9.22 µM	inactive	inactive	–
N[C@H](C(=O)O)[C@@H](O)c1cnc[nH]1	> 11.4 µM	6.1%	inactive	-4.22%	2.54%	> 46 µM	> 9.22 µM	inactive	inactive	–
Nc1nc(-c2cccnc2)cc(-c2cc(-c3cccnc3)nc(N)n2)n1	> 11.4 µM	16.4%	–	12.8%	1.62%	> 46 µM	> 9.22 µM	inactive	inactive	-15.9% [at 2.29 µM]
C=C(C)CNCCN	> 11.4 µM	0.933%	–	17.5%	8.28%	> 46 µM	> 9.22 µM	inactive	inactive	2.2% [at 2.29 µM]
O=C(O)c1cscc1Cc1cccs1	> 11.4 µM	-0.132%	inactive	-2.63%	5.79%	> 46 µM	> 9.22 µM	inactive	inactive	–
O=c1c[n+](CC[n+]2cc(=O)o[nH]2)[nH]o1	> 11.4 µM	2.98%	2.51 µM (active)	12.3%	4.21%	> 46 µM	> 9.22 µM	inactive	inactive	–
Nc1nc(-c2ccccc2)c(-c2ccccc2)c(-c2nc(N)nc(-c3ccccc3)c2-c2ccccc2)n1	> 11.4 µM	-1.08%	inactive	16.1%	3.19%	> 46 µM	> 9.22 µM	inactive	inactive	–
CC1=CC(=O)CC(C)(C)[C@]1(O)/C=C\C(C)=C\C(=O)O	> 11.4 µM	2.59%	inactive	-29.1%	2.83%	> 46 µM	> 9.22 µM	inactive	inactive	–
CSc1nc(C)cc(Nc2ccc(O)c(CN3CCOCC3)c2)n1	> 11.4 µM	-11.8%	3.98 µM (active)	12.3%	-6.58%	> 46 µM	> 9.22 µM	inactive	inactive	–
